Screening results deposited in PubChem BioAssay by Broad Institute.
aSyn UTR act – Activators via SNCA 5'UTR binding, MLPCN; alpha-synuclein 5'UTR reporter, activators screen; activity score, % (tested at 7.5 µM), hits read low; 300,000 tested, 7.1% active; AID 1814; in the data active means activity score below about -60%
* marks the source's active call; other numbers are inactive results. Not all results are given here.

SMILES	aSyn UTR act
S=C(c1ccc(-c2cccc(Cl)c2)o1)N1CCOCC1	-144*
CCCCC(=O)Nc1ccc(NC(=S)NC(=O)c2cccs2)cc1OC	-107*
Nc1nc2ccc(C(=O)Nc3ccccc3)cc2s1	-129*
CC1CCN(Cc2c(C(=O)N/N=C/c3cc(Cl)ccc3O)nnn2-c2nonc2N)CC1	62
O=C(c1ccc2c3n(nc2c1)-c1ccc(Cl)cc1CO3)N1CCCCC1	-138*
C=CCc1ccc(OCCn2nnc3ccccc32)c(OC)c1	-248*
Cc1ccc(/C=N/Nc2nncn2N)cc1	-120*
Cc1ccnc(Sc2ccc([N+](=O)[O-])cn2)n1	-72*
O=C1C=C(N2CCCCC2)c2ccccc2C1=O	122
Oc1ccc(/C=C/c2cnccn2)cc1	-171*
O=C(Nc1ccc2c(c1)C(=O)NC2=O)c1ccc2ncsc2c1	-63*
COc1ccc(-c2nnc(SC)o2)c(OC)c1	-85*
COc1ccc(NC(=O)c2ccc3nc(C)sc3c2)cc1	-124*
CCN1CCN(c2cc3c(nn2)Oc2ccccc2N3C)CC1	-128*
COc1cccc(/C=N/Nc2nccnc2Cl)c1O	90
COc1ccc(-c2nnc(NC(=O)C(C)C)s2)c(OC)c1	-101*
C/C(=N/N=C/c1ccccc1O)c1ccccc1O	-240*
CC(=O)Nc1cccc(-c2csc(Nc3ccccn3)n2)c1	-120*
CCC(=O)Nc1nonc1-c1nc2ccccc2n1Cc1cccc2ccccc12	67
COc1cc(O)c2c(=O)c3c(OC)c(O)ccc3oc2c1	-78*
Cc1cc(C)n2cc(-c3ccc(Cl)cc3)c(C(=O)O)c2n1	-99*
O=C1c2ccccc2S(=O)(=O)c2cc(N3CCOCC3)ccc21	76
COc1cc(C(=O)N/N=C(\C)c2ccccn2)cc(OC)c1OC	109
COCCNC(=O)C(c1ccncc1)N(C(=O)c1sc(C)nc1C)c1cccc(C)c1 (stereo not given)	-90*
Cc1cccc(OCC(=O)Nc2cc(C)c(C)cc2O)c1	-112*
SMILES	aSyn UTR act
Cc1ccc(NS(=O)(=O)c2ccc(-c3cnc(C4CC4)o3)cc2)c(C)c1	77
CC(=O)Nc1ccc(NC(=O)c2ccccc2S(=O)(=O)c2ccccc2[N+](=O)[O-])cc1	-81*
O=C(Nc1ccc(NC(=O)c2ccco2)cc1)c1cnccn1	-67*
O=C(NCCOc1ccccc1Cl)c1cc(F)c(F)cc1Cl	-123*
COc1ccccc1CNC(=O)[C@@H]1CCCN1S(=O)(=O)c1ccc(C)cc1	-113*
COc1cc(/C=N\Nc2nc3ccccc3[nH]2)cc(OC)c1OC	-82*
COc1ccc(OC)c(C2C3=C(COC3=O)Nc3cc4c(cc32)OCO4)c1 (stereo not given)	89
Cc1cc2nn(-c3cccc4ccccc34)nc2cc1N	-180*
CN(C)C(=S)Nc1ccc2ccccc2c1	-67*
CCOCC(=O)Nc1ccc2c(c1)OCCO2	-66*
CCc1nonc1NC(=O)c1oc2cc(C)c(C)cc2c1C	-127*
COc1ccc(C(CC(=O)c2ccc(O)cc2)S(=O)(=O)c2ccc(C)cc2)cc1 (stereo not given)	-250*
COc1ccc(NC(=O)c2ccc3nccnc3c2)cc1	-102*
COc1ccc(CNC(=S)N/N=C(/C)c2ccccc2)cc1	-107*
COC(=O)c1sccc1NC(=O)/C=C/c1c(Cl)cccc1Cl	-139*
COc1cccc(C(=O)Nc2cc3c(cc2C(C)=O)OCCO3)c1	-72*
C/C(=N/NC(=O)c1cc2ccccc2cc1O)C1C(=O)c2ccccc2C1=O	-94*
CC(C)Cc1ccc(/C=C/C(=O)N2CCOCC2)cc1	-161*
c1ccc(-c2onc3cc4c(cc23)OCCO4)cc1	-167*
CCOC(=O)c1cc2c(C)n(-c3ccc(C)cc3)c(C)c2ccc1=O	-64*
CSc1ncccc1C(=O)OCC(=O)c1cc(C)n(CC2CCCO2)c1C (stereo not given)	-69*
COc1ccc2oc3ccc(OC)cc3c(=O)c2c1	-190*
CSc1ccc(/C=C/c2cc(=O)c3ccccc3[nH]2)cc1	-69*
CN(C)CCN(C(=O)c1ccc2c(c1)OCCO2)c1nc2ccc(Cl)cc2s1	-159*
O=C(N[C@@H](Cc1ccccc1)C(=O)NC1CCCCCC1)c1ccco1	-78*
SMILES	aSyn UTR act
CN1CCN(c2ccc(-c3cccc(NC(=O)COc4ccccc4)c3)nn2)CC1	-70*
Cc1ccc(NCc2nc3ccccc3n2C)cc1C	-113*
O=C(CN1CCCCC1)Nc1nc(-c2ccc(F)c(F)c2)cs1	-99*
CC(=O)c1ccc(NC(=O)c2ccc([N+](=O)[O-])o2)cc1	-355*
COc1ccccc1/C=N\N=C(\N)c1ccccn1	-175*
C/C(=N\Nc1cc(C)nc(-c2ccccc2O)n1)c1ccccc1	-65*
O=C(O)c1ccc(N/N=C/c2ccnc3ccccc23)cc1	-119*
COc1cc(C)ccc1OCCCOc1ccccc1Cl	-207*
C/C(=C\C(=O)c1ccc(Br)cc1)Nc1cccc(Cl)c1	-80*
CC(=O)C1C(=O)c2c(cccc2[N+](=O)[O-])C1=Nc1ccccc1C (stereo not given)	-73*
Cc1cc2oc3ccc(NCCCn4ccnc4)cc3c(=O)c2cc1C	-86*
CC1CCc2c(C(=O)Nc3nccs3)csc2C1 (stereo not given)	-151*
Cc1ccc(C2=NN(S(C)(=O)=O)C(c3ccc4c(c3)OCO4)C2)cc1 (stereo not given)	-265*
COc1ccc2c(c1OC)C(=O)OC2Nc1nc(-c2ccc(-c3ccccc3)cc2)cs1 (stereo not given)	-233*
COc1ccc(C(=O)CCNc2cccc(Cl)c2)cc1	-114*
COc1cccc(-c2cn3nc4c(nc3n2)CCCC4)c1	104
Cc1cccc2cc(C#N)c(SCc3nnc(-c4ccccc4[N+](=O)[O-])o3)nc12	-87*
Cc1ccccc1OCc1nc(-c2ccc(NC(=O)c3ccc4c(c3)OCO4)cc2)no1	-109*
COc1cc(C(=S)N2CCCC2)ccc1OCc1ccc(C)cc1	-116*
CC(C(Sc1ccccc1N)c1ccccc1)[N+](=O)[O-] (stereo not given)	-83*
O=C(NC12CC3CC(CC(C3)C1)C2)c1ccc(-c2ccc(Cl)cc2)o1	-251*
Cc1cccc(C)c1OCc1cc(C(=O)N2CC3C[C@@H]4CC2C[C@H](C3)C4)no1	-117*
COc1ccccc1NC(=S)NCc1ccccn1	-80*
COc1ccc(/C=N\NC(=O)C2CCCC2)cc1Br	-95*
COc1cc(/C=N/n2cnnc2)ccc1OCc1ccc(C)cc1	-100*
SMILES	aSyn UTR act
O=C1/C(=C\c2ccc3c(c2)OCO3)CCC/C1=C/c1ccc2c(c1)OCO2	-93*
O=[N+]([O-])c1ccc(O)c2ncccc12	72
O=C(Nc1nc(-c2ccc3c(c2)OCCO3)cs1)C1CCCC1	-151*
COc1ccc(-n2c(SC(C)C(=O)Nc3ncc(Cl)cc3Cl)nc3ccccc32)cc1 (stereo not given)	77
CCCC(=O)N1CCc2cc(-c3nc(N)sc3C)ccc21	-208*
Cc1ccc2nc(-c3ccc(NC(=O)CSc4ccccc4)cc3)[nH]c2c1	-98*
COc1ccccc1NS(=O)(=O)c1cccc(-n2c(O)c(C=Nc3ccccc3C(=O)O)c3ccccc3c2=O)c1	-66*
Cc1cccc(NC(=O)c2ccc(C(=O)c3ccccc3)o2)c1	-156*
CNc1oc(-c2cccc3ccccc23)nc1C#N	-105*
CC(=O)Nc1sc(N/N=C\c2ccccc2Cl)nc1-c1cccs1	-141*
CCc1ccc(C(=O)Nc2cc(C)on2)o1	-112*
